Compound activity from PubChem BioAssay.
Marburg entry inh: blocks Marburg virus binding to or entry into cells; Marburg virus pseudotyped entry inhibition, cell reporter; Potency, µM (highest dose often 37.8 µM), for the others: at the highest dose activity change, negative = inhibition, usual class: inhibitors; hit rate 1.8% among 300,000; AID 540276; calls by dose curve; tested in HEK293 cells; note: potency is the fitted concentration of half-maximal effect; % is set by controls: 0 for no effect and ±100 for the full control effect
Shiga inhibitor: inhibitors of Shiga toxin in Vero cells | inhibition, % at 38.7 µM | AID 2315 | hit rate 9.2% among 290,000 | Vero cells, Shiga toxin protein synthesis inhibition reporter; in the data active = inhibition mostly above about 28%, no sharp cut-off; inactive = mostly below about 43%; note: 0% is about no effect
Cycloheximide cs: counter-screen for Shiga toxin inhibitors: cycloheximide protein synthesis inhibition; cell reporter, cycloheximide protein synthesis inhibition counterscreen; max response, %; hit rate 12% among 300,000; AID 2314; in the data active = max response mostly above about 13%, no sharp cut-off; inactive = mostly below about 14%; note: read at 38.3 µM for the half of the compounds with a filed dose; 0% is about no effect
Lassa entry inh: blocks Lassa virus binding to or entry into cells. Lassa virus pseudotype entry inhibition, cell reporter. Potency, µM (series often up to 37.9 µM), inactives show at the top dose activity change, negative = inhibition, hits mostly inhibitors. hit rate 1.2% among 300,000. AID 540256; calls by dose curve; tested in HEK293 cells; note: potency is the fitted concentration of half-maximal effect; % is set by controls: 0 for no effect and ±100 for the full control effect; nearly all actives have a fitted effect of over 50% in size
* hit, by the source's call; ? = inconclusive; · = no result shown; [ ] = dose if it differs, or a comment. An excerpt weighted towards active compounds, which were near 12% of everything screened.

SMILES	Marburg entry inh	Shiga inhibitor	Cycloheximide cs	Lassa entry inh
CN(C)c1ncccc1-c1nc2ccccc2s1	3.7%[46.1 µM]	23.1	17.5	10.6%
COc1ccc(Cn2c(CNS(=O)(=O)c3ccc(C)c(C)c3)nc3cccnc32)cc1	·	·	·	10.5%[46.1 µM]
COc1ccc(C2=Nn3c(nnc3-c3ccccc3OC)SC2)c(OC)c1	·	-6.7	-1.3	·
CN(C)CCCN(C(=O)c1ccc2c(c1)CCCC2)c1nc2c(F)cccc2s1	-17.7%	23.9*	16.7*	?
Cc1ccc(CNC(=O)c2csc3c2CCCCC3)cc1	2.2%	11.8	-0.9	10.7%
Clc1ccccc1-c1nc(N/N=C/c2cccnc2)c2ccccc2n1	?	-17.3	-5.4	0.5%
O=C(Nc1oc2ccccc2c(=O)c1-c1ccc(Br)cc1)c1ccco1	·	11.9	8.6	·
O=C(NCC1COCCO1)c1ccc2nc(Cc3cccc(Cl)c3)oc2c1 (centres undefined)	12.0%	51.8*	51.2*	19.1%
Cc1csc(-c2cnn(-c3ccccc3)c2NC(=O)c2ccc(C(F)(F)F)cc2)n1	-13.2%	6.6	8.6	-14.8%
Cc1ccc(N(C(=O)Nc2ccccc2)C2=NCC(C)S2)cc1 (centres undefined)	9.8%	90.9*	22.5*	1.3%
COc1cc(NC(=O)C/C(C)=N/NC(=O)c2cccc(O)c2)c(OC)cc1Cl	0.3%	128.7*	29.9*	6.7%
O=C(COc1ccccc1)N1CCN(C(=O)c2ccco2)CC1	22.8%	-6.2	-0.9	?
O=C(NC1CC1)c1ccc(CSCc2ccccc2Cl)o1	·	18.1	26.3*	·
O=C(Cc1ccccc1)NN1C(=O)/C(=C/c2ccccc2C(=O)O)SC1=S	·	20.2	-0.9	·
COc1cc(OC)c(NS(=O)(=O)c2ccc(Cl)c(C(=O)OC(C)C(=O)N3CCCC3)c2)cc1Cl (centres undefined)	?	-16.0	1.8	-17.7%
CC(=O)N/C(=C\c1cccc([N+](=O)[O-])c1)C(=O)NC1CCCCC1	?	61.1*	48.8*	-4.9%
Cc1cc(Br)ccc1NC(=O)CNC(=O)CN(C)Cc1nc2ccccc2c(=O)[nH]1	-2.0%	14.2	-1.7	-7.4%
COc1ccc([C@@H]2[C@@H]3C(=O)N(C(C)(C)C)C(=O)[C@@H]3[C@]3(CC(C)C)C(=O)N(c4ccccc4)C(=O)N23)cc1	·	25.9	15.7*	·
CC(C)C(=O)O/N=C(\N)c1ccc(Oc2ccc(Cl)cc2)c([N+](=O)[O-])c1	-30.5%[14.2 µM]	35.9*	22.7*	?
COc1ccc(NC(=O)Nc2ccccc2OC)cc1	8.8%	60.8*	40.5*	0.2%
O=C(Nc1cccnc1Cl)c1cc(-c2cccc(O)c2)on1	?	70.4*	16.1*	-33.1%[46.1 µM]
Cc1ccc(NC(=O)CSc2ncccc2C(=O)Oc2ccccc2Cl)cc1Cl	·	·	·	10.7%[46.1 µM]
Cc1ccc(C(C(=O)NC(C)(C)C)N(Cc2ccccc2)C(=O)c2snc(C(N)=O)c2N)o1 (centres undefined)	?	-6.7	-1.6	-8.9%
COCCNC(=S)N1CCc2cc(OC)c(OC)cc2C1COc1cc(C)cc(C)c1 (centres undefined)	7.94µM*	-10.5	-1.3	-0.8%
COc1ccc(NC(=O)Nc2ccc3c(c2)CCC3)cc1OC	·	55.8	17.4*	·
SMILES	Marburg entry inh	Shiga inhibitor	Cycloheximide cs	Lassa entry inh
CCC(C)NC(=O)c1ccc2c(c1)N=C(C)c1cc(C)ccc1S2 (centres undefined)	?	·	·	-16.7%[46.1 µM]
CCn1nc(C)c(/C=N/NC(=O)c2ccoc2C)c1C	17.2%[46.1 µM]	69.7	25.4*	?
Nc1ccc(N2CCN(c3ncc(C(F)(F)F)cc3Cl)CC2)c(C(F)(F)F)c1	6.0%[46.1 µM]	·	·	-1.2%[46.1 µM]
CCOc1ccc(-c2nc(C#N)c(NC3CC3)o2)cc1	27.0%	116.8*	42.1*	1.8%
CCCCN(C)CCNC(=O)c1cc2cc3ccc(OC)cc3nc2o1	·	-4.3	-3.0	·
Cc1ccc(-c2nnc(CCC(=O)NCC3C4CC5CC(C4)CC3C5)o2)s1 (centres undefined)	?	102.8*	51.9*	7.5%[46.1 µM]
O=C(NC(=S)Nc1ccc2oc(=O)ccc2c1)c1ccccc1F	?	-13.7	24.6*	-4.5%
COc1ccc(CNC(=O)CCCn2nc(C)c3c(C)n(-c4ccc(C)cc4)nc3c2=O)cc1	·	26.1	-3.1	·
COC(=O)c1ccc2c(CCO)c[nH]c2c1	·	37.2*	24.9*	·
CCOC(=O)N/N=C/c1ccc(Oc2ccccc2)cc1	·	104.1*	40.5*	·
O=C(COc1ccccc1)NCC(=O)N/N=C/c1cc(Br)ccc1OCc1ccccc1	8.91µM*	24.9	13.3	?
COc1ccc(/C=C/C(=O)NC2=NCCS2)cc1OC	?	69.7*	37.8*	2.8%[46.1 µM]
COC(=O)c1cccc(COC(=O)c2cccnc2SC)c1	?	37.6	21.1*	?
Cc1cc(C)n(-c2ccc(C(=O)NCc3ccc4c(c3)OCO4)cc2)n1	-22.3%	-14.5	-5.2	-16.5%
O=C(CSc1nnc(COc2ccccc2F)n1-c1ccccc1)NCc1ccco1	22.1%	53.2*	19.4*	6.0%
O=C(/C=C/NCC(=O)c1ccccc1)c1ccc(Br)cc1	1.9%	45.4*	12.6	11.8%
O=c1c(Cl)c2oc3ccccc3nc-2c2ccccc12	?	-18.6	14.6	-16.1%[46.1 µM]
COc1cc(/C=C(/C#N)c2nc3ccccc3[nH]2)ccc1Oc1ncccc1[N+](=O)[O-]	-15.1%	24.0	13.0*	?
CC(C)C[C@H](NC(=O)c1nc[nH]c1C(=O)N1CCc2ccccc2C1)C(=O)OCc1ccccc1	·	-4.1	-5.7	·
Cc1ccc(S(=O)(=O)NC(=O)Nc2ccc(C)cn2)cc1	12.1%[46.1 µM]	26.8	3.2	4.8%
O=C(NC1CCCC1)c1ccc(CNc2c(N3CCOCC3)c(=O)c2=O)cc1	·	-13.5	-3.9	·
COc1ccccc1NC(=O)c1ccccc1NS(=O)(=O)N1CCCC1	1.7%	-2.6	-2.4	-1.4%
COc1ccc2c(c1)O[C@@H](c1cccc(C(F)(F)F)c1)[C@H](O)C2=O	?	3.0	0.9	?
N#Cc1cncc(C#Cc2ccccc2)c1	12.1%[46.1 µM]	17.2	8.8*	4.4%[46.1 µM]
O=C(Nc1nc(-c2ccccn2)cs1)c1ccco1	?	89.3*	54.3*	?
SMILES	Marburg entry inh	Shiga inhibitor	Cycloheximide cs	Lassa entry inh
CCOc1ccc(NC(=O)CSc2ccc3ccccc3n2)cc1	-2.0%[46.1 µM]	·	·	0.4%[46.1 µM]
CSc1cccc(NC(=S)NC(=O)c2cccnc2)c1	·	11.9	10.5	·
O=C(NCCc1ccccc1)c1c[nH]c2c(F)cccc2c1=O	-7.9%	28.6*	23.2*	8.4%
Cc1csc(NC(=O)Cc2ccccc2Cl)n1	?	110.3*	39.8*	?
CC1CCN=C(N)S1 (centres undefined)	?	·	·	20.6%
Cc1ccc(S(=O)(=O)N(C)S(=O)(=O)c2ccc(C#N)cc2)cc1	·	-1.7	-5.4	·
Cc1ccc(-c2nc(-c3cccnc3)sc2CC(=O)Nc2ccc3nc(C)sc3c2)cc1	?	-13.4	-1.8	-24.7%
O=C(CNC(=O)c1cccs1)c1ccc([N+](=O)[O-])cc1	?	91.8*	23.1*	0.3%
CC(C)N(CCC(=O)c1ccc2ccccc2c1)Cc1ccccc1	12.6µM*	·	·	5.17µM*
CCN1/C(=C\c2ccc3cc(C)ccc3[n+]2CC)Sc2cc(C)c(C)cc21	?	2.2	4.1	·
